High-throughput results as filed in PubChem.
Sampled rows, rich in hits. Any-hit rate of the full collection: about 2.1%.
F508del corr – correctors of CFTR F508del function in bronchial epithelial cells. 0.36% of 350,000 active. AID 720511. activity (quench increase), % at 7.58 µM. CFBE cells, YFP halide quenching; stimulated with forskolin plus potentiator P3; % fluorescence drop versus neutral controls;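 active means mean added fluorescence quench of at least 8% versus neutral control, with both replicates also reaching 8%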;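 further: cells transiently co-express mutant CFTR-F508del with the halide-sensitive YFP; corrector assay measuring rescue of mutant channel to the surface after 24 h compound exposure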
ERAP1 inh – blocks human ERAP1 aminopeptidase activity | Q9NZ08 | recombinant ERAP1, Leu-AMC fluorescence, 60 min | inhibition, % at 10.7 µM | 0.15% of 340,000 active | AID 652197;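 active means mean replicate inhibition of at least 30%, or all replicates individually reaching that 30% level; inactive means mean below 30% and not every replicate reaching it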;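 further: 0% = neutral control wells and 100% = L-leucinethiol positive control wells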
Target sequence (Q9NZ08 whole entry, looked up): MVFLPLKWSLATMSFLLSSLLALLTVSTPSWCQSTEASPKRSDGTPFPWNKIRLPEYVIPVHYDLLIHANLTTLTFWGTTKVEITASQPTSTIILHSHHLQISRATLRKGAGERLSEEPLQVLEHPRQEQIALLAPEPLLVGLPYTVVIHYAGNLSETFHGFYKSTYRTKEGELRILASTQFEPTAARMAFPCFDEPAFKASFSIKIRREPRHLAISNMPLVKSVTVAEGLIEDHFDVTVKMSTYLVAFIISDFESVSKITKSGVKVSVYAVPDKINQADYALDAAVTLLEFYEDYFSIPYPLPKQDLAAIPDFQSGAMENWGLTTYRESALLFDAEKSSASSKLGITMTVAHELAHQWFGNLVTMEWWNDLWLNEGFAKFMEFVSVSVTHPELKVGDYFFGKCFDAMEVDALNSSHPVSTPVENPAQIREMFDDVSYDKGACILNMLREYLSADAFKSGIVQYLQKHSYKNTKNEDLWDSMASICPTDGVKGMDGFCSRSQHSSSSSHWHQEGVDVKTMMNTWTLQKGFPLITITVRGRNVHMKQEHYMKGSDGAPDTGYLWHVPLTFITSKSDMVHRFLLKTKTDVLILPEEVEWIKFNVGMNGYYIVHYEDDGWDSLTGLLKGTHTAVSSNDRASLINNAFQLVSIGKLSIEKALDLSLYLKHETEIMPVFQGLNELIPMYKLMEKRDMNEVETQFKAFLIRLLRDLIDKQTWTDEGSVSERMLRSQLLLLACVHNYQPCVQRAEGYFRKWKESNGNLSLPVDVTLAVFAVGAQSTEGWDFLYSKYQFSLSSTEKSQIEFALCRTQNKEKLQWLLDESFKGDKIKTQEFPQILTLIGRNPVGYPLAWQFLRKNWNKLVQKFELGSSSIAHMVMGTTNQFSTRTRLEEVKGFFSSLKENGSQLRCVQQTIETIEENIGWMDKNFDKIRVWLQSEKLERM
PvdQ acylase – P. aeruginosa PvdQ acylase inhibition. purified PvdQ acylase, fluorescence plate reader. inhibition, % at 10 µM. 0.063% of 340,000 active. AID 488965; in the data active means inhibition above about 30%, passing the limit was not always enough;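 further: 0% = vehicle neutral wells and 100% = reference inhibitor wells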
ARNT TACC3 PPI – disrupts binding between human ARNT and TACC3; Q9Y6A5; AlphaScreen His-ARNT PAS-B/GST-TACC3 binding, luminescence; TACC3 fragment carries E629A point mutation; inhibition, % at 9.99 µM; 0.66% of 390,000 active; AID 623870;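 active means mean inhibition of replicates at least 50% and at least half of replicates each reaching 50%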;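 further: 0% = complete ARNT plus TACC3 wells and 100% = ARNT alone without TACC3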
Ecoli rRNA inh – inhibitors of bacterial rRNA selective over humanized ribosomes; E. coli WT GFP vs humanized-ribosome RFP mutants, fluorescence, 24 h; active compounds read low; DMSO median 0, no signal -100; GFP signal change (wild-type ribosome), % (no concentration beside the values); 1.6% of 350,000 active; AID 720706;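 active means significant combined selectivity score with lowered wild-type GFP, culture density cut under 30%, mutant RFP and density less affected; inactive means any of these conditions unmet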
* = called active by the depositor; nt = no result given.

SMILES	F508del corr	ERAP1 inh	PvdQ acylase	ARNT TACC3 PPI	Ecoli rRNA inh
Cc1nc(Sc2ccccc2)c(C#N)c(C)c1[N+](=O)[O-]	-2	4	-10	-6	-35*
Cc1cccc(-c2ccc([C@@H]3[C@H]4CN(S(=O)(=O)c5cn(C)cn5)CCCCN4[C@H]3CO)cc2)c1	0	2	nt	-11	-45
O=C(COc1ccc(F)cc1)N/N=C/c1cccc2cccnc12	1	1	-3	95*	0
O=C(CCc1ccccc1)NCC(c1ccco1)N1CCc2ccccc21 (stereo not given)	14*	-3	-3	-13	-31
CCOC(=O)C1CCCCN1Cc1ccc(-c2ccccc2)cc1 (stereo not given)	1	3	-9	-12	-29*
Cc1cccc(S(=O)(=O)NC(=O)C2(C)CCN2C(=O)c2ccccc2CCc2ccccc2)c1 (stereo not given)	3	1	nt	nt	-50*
O=C(CC1SC(N2CCCCC2)=NC1=O)Nc1cccc(C(=O)NCc2ccc(F)cc2)c1 (stereo not given)	-4	0	10	-3	2
CC(C)CN=CC1=C(O)c2ccccc2C1=O	1	3	1	0	-4
O=C(Cc1ccccn1)NCC[C@@H]1CC[C@@H](NC(=O)CN2CCOCC2)[C@@H](CO)O1	1	0	nt	-2	1
O=C(O)c1ccc(Cl)c(NCc2ccncc2)c1	-3	4	-9	-3	9
O=C(C[C@@H]1CC[C@@H]2[C@H](COC[C@H](O)CN2Cc2cccc(Cl)c2)O1)NCc1cccc(F)c1	0	0	nt	-1	-12
Cc1cc(C)c(S(=O)(=O)/N=C2/C=C(SCC(=O)O)C(=O)c3ccccc32)cc1C	nt	nt	-11	74*	nt
COc1ccc(NC(=O)N(C)C[C@H]2Oc3ncc(C#C[C@@H](C)O)cc3C(=O)N([C@H](C)CO)C[C@@H]2C)cc1	1	-2	nt	0	4
C#CCSc1ncc(-c2ccccc2)cn1	2	-2	48*	-7	-6
O=C1C=CN(C2OC(CO)C(O)C2O)C(=O)C1 (stereo not given)	9.7*	-1	nt	nt	7
Cc1ccc(C(=O)C=Cc2ccc3c(c2)OCO3)c(C)c1	4	-5	nt	nt	-9
Cc1[nH]n(-c2ccccc2)c(=O)c1/C=N/n1c(C)nc2ccccc2c1=O	nt	nt	5	31*	nt
CCOc1ccc(NC(=O)COC(=O)c2cc([N+](=O)[O-])ccc2N2CCOCC2)cc1	0	2	-7	12	-12
COc1ccc(S(=O)(=O)NNC(=O)C(=O)NNc2ccccn2)cc1	1	2	1	19	-31*
O=C(Nc1cccc(S(=O)(=O)N2CCCCC2)c1)c1ccc([N+](=O)[O-])o1	-13	-2	-7	6	-28*
CN(C)CCCNc1c2ccccc2nc2ccccc12	18*	19	0	-7	5
COc1cc(OC)c2c(c1)OC(=O)CC2c1ccc2c(c1)OCO2 (stereo not given)	-1	nt	-14	-1	-28*
COc1ccc(-n2c(C)cc(C(=O)NC3CCCCC3)c2C)cc1	-4	1	-8	3	-23*
c1ccc2c(c1)[nH]c1ccccc12	-4	nt	-9	10	nt
CCOC(=O)C1=C(C)NC(C)=C(C(=O)OCC)C1c1cn(-c2ccccc2)nc1-c1ccco1	nt	nt	-13	62*	nt
SMILES	F508del corr	ERAP1 inh	PvdQ acylase	ARNT TACC3 PPI	Ecoli rRNA inh
N#C/C(=C\Nc1ccc(Cl)cn1)S(=O)(=O)c1ccccn1	2	0	-15	1	16
CSc1ncnc2c1ncn2CCCNc1ccc(C)c(C)c1	-3	-3	nt	nt	-26*
CNCCC1Sc2ccccc2Oc2ccccc21 (stereo not given)	0	1	-20	nt	19
Cc1noc(C)c1COc1ccc(C(=O)N2CCN(S(=O)(=O)c3ccc(F)cc3)CC2)cc1	26*	0	-16	nt	6
Cc1ccccc1CN(C)CC(=O)Nc1cccc(S(=O)(=O)N(C)c2ccccc2)c1	0	-2	-4	-5	-21*
COc1ccc(NC(=O)CSc2c(C)nn(-c3nnc(C)c(=O)[nH]3)c2C)cc1	nt	nt	-18	60*	nt
COc1ccccc1OCCNC(=O)C1CCCCC1	0	32*	-11	-2	12
COc1ccc(/C=C2\SC(=O)N(CCNC(=O)C3=COCCO3)C2=O)cc1	8.0*	1	-10	2	1
Cn1nc(C(=O)Nc2ccc(S(=O)(=O)N3CCCCC3)cc2)c2ccccc2c1=O	-4	0	6	-4	-21*
CC(C)[C@H]1C=C(C(=O)NCc2ccccc2)O[C@@H](OCc2ccc(CO)cc2)C1	0	-2	nt	-4	nt
COC(=O)c1ccc(NC(=O)c2cccc(C)c2[N+](=O)[O-])cc1	0	0	6	nt	-22*
CCCNC(=O)N1CC2(CCN(C(=O)c3cccc(F)c3)CC2)c2c([nH]c3cc(OC)ccc23)[C@@H]1CO	3	0	nt	nt	-9
NC(=O)C1CCN(C2=C(NS(=O)(=O)c3ccc(Cl)cc3)C(=O)c3ccccc3C2=O)CC1	0	4	3	23	-21*
CC(Oc1ccc2c(-c3ccccc3)cc(=O)oc2c1)C(=O)N[C@H](Cc1c[nH]c2ccccc12)C(=O)O (stereo not given in full)	0	0	-2	11	-24*
CO[C@@H]1CN(C)C(=O)c2cc(NC(=O)c3cccc(F)c3)ccc2OC[C@H](C)NC[C@H]1C	0	-5	nt	-13	-3
O=C(C[C@H]1C=C[C@@H](NC(=O)C2CCC2)[C@H](CO)O1)NC1CCC1	1	-4	nt	-14	1
Cc1ccc(OCC(=O)N/N=C/c2cccc3cccnc23)cc1	5	-4	5	64*	-14
C[C@@H]1CN([C@H](C)CO)C(=O)c2cc(NC(=O)CCC(F)(F)F)ccc2O[C@@H](C)CCCCO[C@@H]1CN(C)S(=O)(=O)c1ccc(F)cc1	2	-2	nt	nt	2
C[C@@H]1CN([C@H](C)CO)C(=O)c2cccc(NC(=O)Nc3cccc4ccccc34)c2O[C@@H]1CN(C)Cc1ccc(C(F)(F)F)cc1	4	2	nt	9	-6
O=C(Cc1ccc(NC(=O)C2CCN(C(=O)CCc3ccccc3)CC2)cc1)Nc1cccc(C(=O)N2CCCC2)c1	-3	1	nt	nt	-19
CCN(CC)c1ccc2c(cc1=O)[C@@H](NC)CCc1cc(OC)c(OC)c(OC)c1-2	9.5*	5	-9	-3	-2
O=[N+]([O-])c1ccc(NN=C(C2CC2)C2CC2)c([N+](=O)[O-])c1	3	3	nt	nt	-21*
O=C(NCCc1ccc(F)cc1)c1cc([N+](=O)[O-])ccc1N1CCOCC1	2	-1	-3	2	4
